Assay results as given in the supplement of paper PMC10338343.
± gives the standard deviation.

Test system: MILI (PIWIL2) piRISC loaded with piRNA #1 (26 nt)
Assay: pre-steady-state target cleavage rate (min^-1); guide: piRNA #1 5'p-UGAGGUAGUAGGUUGUAUAGUAUCCA; higher = faster piRNA-guided slicing of the target
Conditions: auxiliary factor: 500 nM mouse GTSF1
How it was run: (§1)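 In Cleave-'n-Seq, a transcribed, DNA-blocked target RNA library (0.1 nM) was combined with 1 nM active affinity-purified piRISC bearing one synthetic guide, with or without 500 nM GTSF1 partner protein. Reactions ran in HEPES–potassium acetate buffer at 33 °C for 0–8 or 0–960 min. Uncleaved targets were sequenced and normalised to depth and to weakly complementary targets, three trials were pooled, and k3 was capped at 0.0001 min^-1. The pre-steady-state cleavage rate was obtained by fitting a burst-and-steady-state model.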

Sequence | pre-steady-state target cleavage rate
GGAGACCAUACUAUACAACCAACUACCUCA | 0.00362 ± 0.0025
GGAGACCUAACGUAUACAACCUACUACCUCA | 0.0292 ± 0.012
GGAGUGGUAUACUAUACAACCUACUACCUCA | 0.166 ± 0.011
GGAGACGAUACUAUAGAACCAACUACCUCA | 0.00326 ± 0.0028
GGAGAGCAUACUAUACAACCUACUACCACA | 0.158 ± 0.018
GGAGUGGAUACUUUACAACCUACUACCUCA | 0.174 ± 0.0092
GGAGAGGAUACUAUACAACCUACUACUUCA | 0.153 ± 0.015
GGAGAGGAUACUAUACUACCUUCUACCUCA | 0.0158 ± 0.0024
GGAGACCUAAGAAUACAACCUACUACCUCA | 0.0112 ± 0.0044
GGAGACCAUGCUAUACAACCUACUACCUCA | 0.145 ± 0.023
GGAGACCUUACUAUACAACCUACUACGUCA | 0.0741 ± 0.01
GGAGACCUUACAUACAACCUACUACCUCA | 0.0259 ± 0.0067
GGAGAGGAUACUAUAUAACCUACUACCUCA | 0.167 ± 0.01
GGAGACCUAACUAUACAACCUACUACUUCA | 0.084 ± 0.02
GGAGACGAUACAUACAACCUACUACCUCA | 0.158 ± 0.019
GGAGUGGAUACUAUUCAACCAACUACCUCA | 0.0045 ± 0.002
GGAGUGGAUACUGUACAACCUACUACCUCA | 0.178 ± 0.0077
GGAGAGGAUACUUAUCAACCUACUACCUCA | 0.135 ± 0.0097
GGAGUGGAUACUAUACAACCUACUAGCCUCA | 0.115 ± 0.019
GGAGACCAUACAUAUACAACCUACUACCUCA | 0.101 ± 0.013

Sequence | pre-steady-state target cleavage rate
GGAGACCUUACUAUACAACCUACUACCAUCA | 0.162 ± 0.024
GGAGACCUAACUAUACAACCUGCUACCUCA | 0.0157 ± 0.0084
GGAGACCUAUCUAUACAUCCUACUACCUCA | 0.182 ± 0.018
GGAGACUAUACUAUACAACCUACUACCUCA | 0.171 ± 0.014
GGAGAGGAUACUAUACAACCUACUACUCUCA | 0.123 ± 0.015
GGAGUGGAUACAAUACAUCCUACUACCUCA | 0.256 ± 0.016
GGAGACCUUACUAUACAACCUACUACCUUA | 0.174 ± 0.019
GGAGUGGAUACUAUACAACGAACUACCUCA | 0.00366 ± 0.0017
GGAGACCAUACUAUAGAACCUACUACGUCA | 0.0697 ± 0.013
GGAGACGAUACUAUACAACCUACCACCUCA | 0.122 ± 0.018
GGAGUGCAUACUAUACAACCUACUACCACA | 0.124 ± 0.013
GGAGACCUUACUAUACAACCUACUACCCCA | 0.142 ± 0.021
GGAGACCUAUGUAUACAACCUACUACCUUA | 0.0696 ± 0.0086
GGAGACCUUACUAUACACCCUACUACCUCA | 0.058 ± 0.0099
GGAGACGAUACUAUUCAACCAACUACCUCA | 0.00612 ± 0.0026
GGAGACCAUACUAUACCACCUACUACCUCA | 0.157 ± 0.013
GGAGACCUAACAAUACAUCCUACUACCUCA | 0.191 ± 0.031
GGAGUGGAUACUAUACAACCUACUACGUGA | 0.0157 ± 0.0044
GGAGAGGAUACUAUACAGCCUACUACCUCA | 0.132 ± 0.013
GGAGACCUUACUAUACAUCCUACUACCUCA | 0.292 ± 0.024

Test system: EfPiwi piRISC loaded with piRNA #1 (26 nt)
Assay: pre-steady-state target cleavage rate (min^-1); auxiliary factor: 500 nM Ephydatia muelleri Gtsf1; guide: piRNA #1 5'p-UGAGGUAGUAGGUUGUAUAGUAUCCA; MIWI and MILI are mouse PIWI proteins and EfPiwi is from a freshwater sponge; tags in brackets are library labels; higher = faster piRNA-guided slicing of the target
Conditions: not given
How it was run: as §1

Sequence | pre-steady-state target cleavage rate
GGAGACCAUACUAUACAACCAACUACCUCA | 0.00627 ± 0.0022
GGAGACCUAACGUAUACAACCUACUACCUCA | 0.0505 ± 0.021
GGAGUGGUAUACUAUACAACCUACUACCUCA | 0.0155 ± 0.0067
GGAGACGAUACUAUAGAACCAACUACCUCA | 0.00377 ± 0.002
GGAGAGCAUACUAUACAACCUACUACCACA | 0.00318 ± 0.0021
GGAGUGGAUACUUUACAACCUACUACCUCA | 0.00658 ± 0.0035
GGAGAGGAUACUAUACAACCUACUACUUCA | 0.121 ± 0.05
GGAGAGGAUACUAUACUACCUUCUACCUCA | 0.00328 ± 0.0026
GGAGACCUAAGAAUACAACCUACUACCUCA | 0.00727 ± 0.0035
GGAGACCAUGCUAUACAACCUACUACCUCA | 0.00746 ± 0.0043
GGAGACCUUACUAUACAACCUACUACGUCA | 0.00584 ± 0.0027
GGAGACCUUACAUACAACCUACUACCUCA | 0.00863 ± 0.0045
GGAGAGGAUACUAUAUAACCUACUACCUCA | 0.109 ± 0.041
GGAGACCUAACUAUACAACCUACUACUUCA | 0.00438 ± 0.0028
GGAGACGAUACAUACAACCUACUACCUCA | 0.00551 ± 0.0028
GGAGUGGAUACUAUUCAACCAACUACCUCA | 0.00404 ± 0.0021
GGAGUGGAUACUGUACAACCUACUACCUCA | 0.109 ± 0.039
GGAGAGGAUACUUAUCAACCUACUACCUCA | 0.00553 ± 0.0043
GGAGUGGAUACUAUACAACCUACUAGCCUCA | 0.00369 ± 0.0017
GGAGACCAUACAUAUACAACCUACUACCUCA | 0.0645 ± 0.025

Sequence | pre-steady-state target cleavage rate
GGAGACCUUACUAUACAACCUACUACCAUCA | 0.00369 ± 0.0024
GGAGACCUAACUAUACAACCUGCUACCUCA | 0.0127 ± 0.005
GGAGACCUAUCUAUACAUCCUACUACCUCA | 0.00738 ± 0.0031
GGAGACUAUACUAUACAACCUACUACCUCA | 0.0352 ± 0.014
GGAGAGGAUACUAUACAACCUACUACUCUCA | 0.00775 ± 0.0031
GGAGUGGAUACAAUACAUCCUACUACCUCA | 0.00574 ± 0.0025
GGAGACCUUACUAUACAACCUACUACCUUA | 0.0898 ± 0.034
GGAGUGGAUACUAUACAACGAACUACCUCA | 0.00257 ± 0.0018
GGAGACCAUACUAUAGAACCUACUACGUCA | 0.00374 ± 0.0034
GGAGACGAUACUAUACAACCUACCACCUCA | 0.00631 ± 0.0033
GGAGUGCAUACUAUACAACCUACUACCACA | 0.00342 ± 0.0028
GGAGACCUUACUAUACAACCUACUACCCCA | 0.00566 ± 0.0032
GGAGACCUAUGUAUACAACCUACUACCUUA | 0.00547 ± 0.0039
GGAGACCUUACUAUACACCCUACUACCUCA | 0.00862 ± 0.0036
GGAGACGAUACUAUUCAACCAACUACCUCA | 0.00444 ± 0.002
GGAGACCAUACUAUACCACCUACUACCUCA | 0.00807 ± 0.004
GGAGACCUAACAAUACAUCCUACUACCUCA | 0.00431 ± 0.0035
GGAGUGGAUACUAUACAACCUACUACGUGA | 0.00378 ± 0.0015
GGAGAGGAUACUAUACAGCCUACUACCUCA | 0.105 ± 0.04
GGAGACCUUACUAUACAUCCUACUACCUCA | 0.00607 ± 0.0029
